Laboratory results from PubChem BioAssay (NCI).
About 83,000 compounds went through this panel and 20% of them were active in at least one assay; those are over-represented in the sample as a whole.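 Note: values are percent growth. 100 is the growth of untreated cells, values between 100 and 0 indicate rising inhibition; between -100 and 0 indicates cell death.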 A number with no mark means an inactive call. Calls of active or inactive are those of the source. Rule for the calls: active = growth percent below 10; inactive = the rest.

Tested on: DU-145 prostate
Assay: NCI-60 one-dose screen, 48 h (100 = growth as untreated, 0 = no growth, -100 = all killed)
Details: 10 µM unless noted

Q: Which growth does the source give for `CCn1cc(C(=O)N/N=C/c2cccc(F)c2)c(=O)c2cc(F)c(N3CCNC(C)C3)c(F)c21` (stereo unspecified) here?
A: -87.5% (active)

Q: How did the growth turn out when `CCCC(=O)NC(c1ccc2c(c1)OCO2)c1cc(Cl)c2cccnc2c1O` (stereo unspecified) was run?
A: 53.7%

Q: With `O=C(c1cccc(N2CCOCC2)n1)c1c[nH]c2ccccc12` as the compound, how does the growth read?
A: 99.8%

Q: For `Cc1cc(C(=O)CCCC(=O)c2cc(C)c(O)c(C)c2)cc(C)c1O`, which growth is on record?
A: 109%

Q: `O=C(/C=C/c1ccccc1)c1cccc2ccccc12` was tested. Which growth did it give?
A: 15.6%

Q: For `CNC(=O)c1cc(Oc2ccc3c(c2)sc2nc(-c4ccc(NC(=O)[C@@H](NC(=O)OC)C(C)C)cc4)cn23)ccn1`, which growth is on record?
A: 84.8%

Q: `FC(F)(F)c1[nH]ncc1-c1nc2ccc3[nH]ncc3c2c2c1CCCC2` was tested. Which growth did it give?
A: 6.89% (active)

Q: For `COC(=O)c1ccc2c(c1)c1c(C)c3cnccc3c(C)c1n2C`, which growth is on record?
A: -4.07% (active)

Q: For `CC1=C2[C@@H](CC1)[C@]1(C)O[C@@](C3CCNCC3)(C[C@H]1OC(=O)CO)[C@H]2OC(=O)/C=C/c1ccccc1`, which growth is on record?
A: 101%

Q: For `CCOC(=O)CC1CSC(N/N=C/c2ccc(F)c(Br)c2)=N1` (stereo unspecified), which growth is on record?
A: 103%

Q: With `O=C1/C(=C/c2cccc(Br)c2)COc2ccc(O)cc21` as the compound, how does the growth read?
A: 69.7%

Q: With `O=C(Cn1nc(-c2cccc3ccccc23)ccc1=O)NCc1cccc(Cl)c1` as the compound, how does the growth read?
A: 55.7% [50 µM]

Q: `COc1cc(O)c2c(=O)c3c(CC=C(C)C)cc(OC)c(O)c3oc2c1` was tested. Which growth did it give?
A: 19.5%

Q: Which growth does the source give for `Nc1ccc(Br)cc1C(F)(F)F` here?
A: 116%

Q: Which growth does the source give for `O=C(Nc1ccc(Oc2cccc(Cl)c2)c(Cl)c1)c1cccnn1` here?
A: 86.3%

Q: How did the growth turn out when `COc1cccc(-c2cn3nc(-c4cn(C)c5ccccc45)sc3n2)c1` was run?
A: 106%

Q: `c1ccc(-c2c(-c3ccccc3)[n+](Cc3ccc4ccccc4c3)cn2Cc2ccc3ccccc3c2)cc1` was tested. Which growth did it give?
A: -96.1% (active)

Q: With `COc1ccc(C2[C@@H](c3ccccc3)C(=O)N2c2cc(OC)c(OC)c(OC)c2)cc1F` (stereo partly specified) as the compound, how does the growth read?
A: 11%

Q: Which growth does the source give for `CC(C)CCC[C@@H](C)[C@H]1CC[C@H]2[C@@H]3CC=C4c5sc(Nc6cc(C(F)(F)F)cc(C(F)(F)F)c6)nc5CC[C@]4(C)[C@H]3CC[C@]12C` here?
A: 104%

Q: Which growth does the source give for `Nc1cc(C(=O)O)cc(-n2c(O)c(C=C3N=c4ccccc4=N3)sc2=S)c1` here?
A: 111%

Q: Which growth does the source give for `COc1cccc(CNc2c3ccccc3nc3ccccc23)c1OC` here?
A: 41.7%

Q: With `Clc1ccc(Nc2ncc(Cc3cccc(Cl)c3Cl)s2)cc1` as the compound, how does the growth read?
A: 102%

Q: Which growth does the source give for `CCOC(=O)c1cnn(CC(C)O)c1NC(=O)NCc1cccc(F)c1` (stereo unspecified) here?
A: 96.7%

Q: With `C=C1C(=O)O[C@@H]2C3C(=C(C)CC[C@@H]12)CC1O[C@]13C` (stereo partly specified) as the compound, how does the growth read?
A: 52.9% [6.75 µM]

Q: `CCOC(=O)C1=C(c2ccccc2)N=C2N(c3ccccc3)N=C(C(C)=O)N2C1c1ccc(F)cc1` (stereo unspecified) was tested. Which growth did it give?
A: 106%

Q: Which growth does the source give for `CCCOC(=O)Nc1nc2ccc(SCC)cc2s1` here?
A: 94.6%

Tested on: K-562 leukemia
Assay: as above
Details: 10 µM unless noted

Q: For `COC(=O)c1sccc1-c1cc(O)c(C(=O)Nc2ccccc2)s1`, which growth is on record?
A: 91.6%

Q: How did the growth turn out when `O=C(C1=Cc2cc3ccccc3n2Cc2cnnn21)c1ccc(F)cc1` was run?
A: 87.4%

Q: Which growth does the source give for `Cc1cccc(N2C(=O)/C(=C/C(Cl)=C/c3ccc([N+](=O)[O-])cc3)SC2=S)c1C` here?
A: 3.9% (active)

Q: For `CS(=O)/C(C#N)=C\C=C\c1cccc(Cl)c1` (stereo unspecified), which growth is on record?
A: 10.3%

Q: With `CCOC(=O)/C=C1\S/C(=N\Nc2cc(=O)[nH]c3ccc(Br)cc23)N(c2ccccc2)C1=O` as the compound, how does the growth read?
A: 13.4%

Q: How did the growth turn out when `Cc1ccc2nc(-c3ccc(C(=O)N/N=C/c4ccc([N+](=O)[O-])cc4)cc3)[nH]c2c1` was run?
A: 101%

Q: Which growth does the source give for `COc1ccc(/C=C/C(c2cc(OC)c(OC)c(OC)c2)n2cncn2)cc1O` (stereo unspecified) here?
A: 8.05% (active)

Q: For `CCCCCCCCCCCCCCCCCCOc1ccccc1CC(=O)NCC[N+](C)(C)C`, which growth is on record?
A: 25.9%

Q: For `CCOC(=O)c1c(C)nc2ccccc2c1/C=C/c1ccc(F)cc1`, which growth is on record?
A: 50%

Q: Which growth does the source give for `N#Cc1c(-c2ccccc2)cc(-c2ccccc2)n(CCCCC(=O)NO)c1=O` here?
A: 6.77% (active)

Q: How did the growth turn out when `COc1cc(Cc2cc(OC)c(O)c(OC)c2)cc(OC)c1O` was run?
A: 20.1%

Q: How did the growth turn out when `COc1cc(/C=C/c2cc(/C=C/c3ccc(O)c(OC)c3)n(C(=O)Nc3ccc(Cl)cc3)n2)ccc1O` was run?
A: -7.3% (active)

Q: With `NS(=O)(=O)c1ccc(C(=O)NN2C(=O)c3ccccc3C2=O)cc1` as the compound, how does the growth read?
A: 101%

Q: For `CS(=O)(=O)c1ccc(-c2nc3ccccc3n2CC(=O)N/N=C/c2ccccc2)cc1`, which growth is on record?
A: 92.3%

Q: Which growth does the source give for `CCn1cc(C(=O)N/N=C/c2cccc(F)c2)c(=O)c2cc(F)c(N3CCNC(C)C3)c(F)c21` (stereo unspecified) here?
A: -52.1% (active)

Q: With `CCCC(=O)NC(c1ccc2c(c1)OCO2)c1cc(Cl)c2cccnc2c1O` (stereo unspecified) as the compound, how does the growth read?
A: 11.4%

Q: With `O=C(c1cccc(N2CCOCC2)n1)c1c[nH]c2ccccc12` as the compound, how does the growth read?
A: 103%

Q: With `Cc1cc(C(=O)CCCC(=O)c2cc(C)c(O)c(C)c2)cc(C)c1O` as the compound, how does the growth read?
A: 27.4%

Q: For `O=C(/C=C/c1ccccc1)c1cccc2ccccc12`, which growth is on record?
A: 10.6%

Q: For `CNC(=O)c1cc(Oc2ccc3c(c2)sc2nc(-c4ccc(NC(=O)[C@@H](NC(=O)OC)C(C)C)cc4)cn23)ccn1`, which growth is on record?
A: 47.3%

Q: `FC(F)(F)c1[nH]ncc1-c1nc2ccc3[nH]ncc3c2c2c1CCCC2` was tested. Which growth did it give?
A: 18.7%

Q: With `COC(=O)c1ccc2c(c1)c1c(C)c3cnccc3c(C)c1n2C` as the compound, how does the growth read?
A: 1.64% (active)

Q: For `CC1=C2[C@@H](CC1)[C@]1(C)O[C@@](C3CCNCC3)(C[C@H]1OC(=O)CO)[C@H]2OC(=O)/C=C/c1ccccc1`, which growth is on record?
A: 62.9%

Q: Which growth does the source give for `CCOC(=O)CC1CSC(N/N=C/c2ccc(F)c(Br)c2)=N1` (stereo unspecified) here?
A: 90.5%

Q: Which growth does the source give for `O=C1/C(=C/c2cccc(Br)c2)COc2ccc(O)cc21` here?
A: 2.93% (active)

Q: With `O=C(Cn1nc(-c2cccc3ccccc23)ccc1=O)NCc1cccc(Cl)c1` as the compound, how does the growth read?
A: 20.4% [50 µM]

Q: Which growth does the source give for `COc1cc(O)c2c(=O)c3c(CC=C(C)C)cc(OC)c(O)c3oc2c1` here?
A: 12.2%

Q: `Nc1ccc(Br)cc1C(F)(F)F` was tested. Which growth did it give?
A: 97.1%

Q: `O=C(Nc1ccc(Oc2cccc(Cl)c2)c(Cl)c1)c1cccnn1` was tested. Which growth did it give?
A: 77%

Q: How did the growth turn out when `COc1cccc(-c2cn3nc(-c4cn(C)c5ccccc45)sc3n2)c1` was run?
A: 48%

Q: With `c1ccc(-c2c(-c3ccccc3)[n+](Cc3ccc4ccccc4c3)cn2Cc2ccc3ccccc3c2)cc1` as the compound, how does the growth read?
A: -63.1% (active)

Q: `COc1ccc(C2[C@@H](c3ccccc3)C(=O)N2c2cc(OC)c(OC)c(OC)c2)cc1F` (stereo partly specified) was tested. Which growth did it give?
A: 5.35% (active)

Q: How did the growth turn out when `CC(C)CCC[C@@H](C)[C@H]1CC[C@H]2[C@@H]3CC=C4c5sc(Nc6cc(C(F)(F)F)cc(C(F)(F)F)c6)nc5CC[C@]4(C)[C@H]3CC[C@]12C` was run?
A: 101%

Q: With `Nc1cc(C(=O)O)cc(-n2c(O)c(C=C3N=c4ccccc4=N3)sc2=S)c1` as the compound, how does the growth read?
A: 116%

Q: How did the growth turn out when `COc1cccc(CNc2c3ccccc3nc3ccccc23)c1OC` was run?
A: 15.5%

Q: How did the growth turn out when `Clc1ccc(Nc2ncc(Cc3cccc(Cl)c3Cl)s2)cc1` was run?
A: 86.8%

Q: `CCOC(=O)c1cnn(CC(C)O)c1NC(=O)NCc1cccc(F)c1` (stereo unspecified) was tested. Which growth did it give?
A: 81.1%

Q: `C=C1C(=O)O[C@@H]2C3C(=C(C)CC[C@@H]12)CC1O[C@]13C` (stereo partly specified) was tested. Which growth did it give?
A: 49.6% [6.75 µM]

Q: How did the growth turn out when `CCOC(=O)C1=C(c2ccccc2)N=C2N(c3ccccc3)N=C(C(C)=O)N2C1c1ccc(F)cc1` (stereo unspecified) was run?
A: 96.3%

Q: `CCCOC(=O)Nc1nc2ccc(SCC)cc2s1` was tested. Which growth did it give?
A: 26.2%
